# From PubChem BioAssay (NCATS)
# Inconclusive results are not listed. Calls of active or inactive are those of the source. Calls follow the shape of the dose curve; as a rule, active = well fitted inhibition curve with a large enough effect; inconclusive = small, poorly fitted or top-dose-only effect; inactive = flat fitted curve, though single readings scatter.
# Target: Calcium and integrin-binding protein 1 (Homo sapiens) (UniProt Q99828)
# Assay: Primary qHTS for Identification of Calcium Integrin Binding Protein 1 (CIB1) Competitor (AID 1508620); also: top concentration of the series differs between compounds
# Settings: CIB1-GST / FITC-alphaIIb peptide fluorescence polarization; series mostly up to 57.7 µM; activity change, negative = inhibition: at the top concentration
# Outline: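 Fluorescence polarization competition: GST-tagged CIB1 (1 uM final) preincubated with compound 15 min at room temperature, then FITC-labelled alphaIIb peptide (100 nM final) added. After 15 min at room temperature, polarization read at Ex 480/Em 540.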
# % is scaled to controls: 0 for no effect and ±100 for the full control effect.
# Calcium and integrin-binding protein 1 (Homo sapiens), sequence (Q99828 whole entry, looked up): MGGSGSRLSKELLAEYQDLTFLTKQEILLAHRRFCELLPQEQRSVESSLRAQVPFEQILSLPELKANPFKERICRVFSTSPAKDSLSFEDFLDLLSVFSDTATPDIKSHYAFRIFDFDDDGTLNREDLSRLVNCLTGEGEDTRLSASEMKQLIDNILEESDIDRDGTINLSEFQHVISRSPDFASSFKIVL
SMILES,"activity change, negative = inhibition",Potency
O=C(O)C1=CC(O)C(O)[C@H](O)C1 (stereo not given in full),2.32% (inactive),
C[C@]12CCC3=C4CCC(=O)C=C4CC[C@@H]3[C@H]1CC[C@@]2(O)CC#N,0.252% (inactive),
CN[C@@H]1[C@@H](O)[C@@H](O[C@@H]2[C@@H](O)[C@H](O[C@H]3O[C@H](CN)[C@@H](O)[C@H](O)[C@@H]3O)[C@@H](N)C[C@@H]2NC(=O)[C@@H](O)CN)OC[C@]1(C)O,-2.87% (inactive),
O=C(Nc1cccc(C(F)(F)F)c1)Nc1cc(S(=O)(=O)NC2CC2)ccc1-c1ccsc1,,inactive
C[C@@H]1[C@H](O)[C@@H](C)C=CC=CC=CC=CC=CC=CC=C[C@H](O[C@@H]2O[C@H](C)[C@H](O)[C@H](N)[C@@H]2O)C[C@@H]2O[C@](O)(C[C@@H](O)C[C@@H](O)[C@H](O)CC[C@@H](O)C[C@@H](O)CC(=O)O[C@H]1C)C[C@H](O)[C@@H]2C(=O)O,19.9% (inactive),
CC(C)(F)C[C@H](N[C@@H](c1ccc(-c2ccc(S(C)(=O)=O)cc2)cc1)C(F)(F)F)C(=O)NC1(C#N)CC1,-0.678% (inactive),
Nc1ncnc2c1c(-c1cccc(OCc3ccccc3)c1)cn2C1CC(CN2CCC2)C1 (stereo not given),,inactive
NCC1CCC(C(=O)O)CC1 (stereo not given),-2.09% (inactive),
COc1ccc2c(c1)c(C1=C(c3c[nH]c4ccccc34)C(=O)NC1=O)cn2CCCN(C)C,-17.4% (inactive),
O=C(O)c1ccc(O)c2ncc(N3CCOCC3)cc12,,inactive
c1ccc(CNc2nc(N3CCOc4ccccc43)nc3c2CCCC3)cc1,,inactive
N#Cc1ccc(Oc2ccc3c(c2)COB3O)cc1,,inactive
Nc1ccc(-c2ccc3ncc4ccc(=O)n(-c5cccc(C(F)(F)F)c5)c4c3c2)cn1,,inactive
CCCCC(F)(F)[C@@]1(O)CC[C@H]2[C@H](CC(=O)[C@@H]2CCCCCCC(=O)O)O1,,inactive
CCC(=C(c1ccc(O)cc1)c1ccc(OCCNC)cc1)c1ccccc1,-8.27% (inactive),
CN1N=C(N)c2cn([C@@H]3O[C@H](COP(=O)(O)O)[C@@H](O)[C@@H]3O)c3ncnc1c23,-5.81% (inactive),
CC1=C(C(=O)Nc2cc3cn[nH]c3cc2F)C(c2ccc(C(F)(F)F)cc2)CC(=O)N1 (stereo not given),,inactive
CN1CCc2c(n(Cc3ccc(C(=O)NO)cc3)c3ccccc23)C1,,inactive
CN1CCC(COc2cnc(-c3cccc(Cn4nc(-c5cccc(C#N)c5)ccc4=O)c3)nc2)CC1,,inactive
C[C@@H]1CCO[C@H]2Cn3cc(C(=O)NCc4ccc(F)cc4F)c(=O)c(O)c3C(=O)N12,,inactive

SMILES,"activity change, negative = inhibition",Potency
N#Cc1c(N(CC(=O)O)CC(=O)O)sc(C(=O)O)c1CC(=O)O,1.72% (inactive),
CN(C)CCOc1ccc(C(=C(CCCl)c2ccccc2)c2ccccc2)cc1,-1.18% (inactive),
CNC(=O)c1cc(COc2nnc(Nc3ccc(Cl)cc3)c3ccoc23)ccn1,-10.3% (inactive),
CC1C(=O)OC2C(O)C34C5CC(C(C)(C)C)C36C(OC(=O)C6O)OC4(C(=O)O5)C12O (stereo not given),-7.86% (inactive),
C[C@@H](N)c1ccc(C(=O)Nc2ccnc3[nH]ccc23)cc1,,inactive
O=C(NCCCCN1CCOCC1)c1cc2ccccc2o1,-0.0744% (inactive),
NC[C@H]1O[C@H](O[C@@H]2[C@@H](O)[C@@H](O[C@H]3O[C@H](CO)[C@@H](O)[C@H](N)[C@@H]3O)[C@H](N)C[C@@H]2N)[C@H](O)[C@@H](O)[C@H]1O,-2.83% (inactive),
COc1ccc(C=CC(=O)Nc2ccccc2C(=O)O)cc1OC,-6.78% (inactive),
O=C(Nc1ncc(SCCN2CCCC2)s1)[C@]1(c2ccc(S(=O)(=O)C3CC3)cc2)C[C@@H]1C1CCCCC1,-11.3% (inactive),
CCN1C[C@H](C)n2c(c(O)c3c(=O)n(Cc4ccc(F)c(Cl)c4)nc(C(=O)NC)c32)C1=O,,inactive
CC(C)c1c(C(=O)Nc2ccccc2)c(-c2ccccc2)c(-c2ccc(F)cc2)n1CC[C@H](O)C[C@@H](O)CC(=O)O,-0.253% (inactive),
O=c1cc(-c2ccc(O)c(O)c2)oc2cc(O)cc(O)c12,3.47% (inactive),
Cn1cc(-c2ccc3nnc(Sc4ccc5ncccc5c4)n3n2)cn1,-0.324% (inactive),
CO[C@H]1O[C@@H]2O[C@@]3(C)CC[C@@H]4[C@@H](C)CC[C@@H]([C@H]1C)[C@@]24OO3,-5.86% (inactive),
N#CC(c1ccnc(NCCc2cccnc2)n1)c1nc2ccccc2s1 (stereo not given),-19.8% (inactive),
CCCCC(C)(C)[C@H](O)C=C[C@H]1[C@H](O)CC(=O)[C@H]1CC=CCCCC(=O)O,5.31% (inactive),
O=C1Nc2ccc(I)cc2C1=Cc1cc(Br)c(O)c(Br)c1,43.9% (inactive),
COc1cc(F)c(C(C)C)cc1-c1ccc(C(F)(F)F)cc1CN1C(=O)O[C@H](c2cc(C(F)(F)F)cc(C(F)(F)F)c2)[C@@H]1C,-8.08% (inactive),
CC(O)=C(C#N)C(=O)Nc1ccc(C(F)(F)F)cc1,0.213% (inactive),
c1cc(OCCN2CCCCC2)cc(-c2n[nH]c3ccc(-c4ncn[nH]4)cc23)c1,,inactive
